Laboratory results from PubChem BioAssay (NCI).
Values joined by “and” are separate entries in the source; they are usually repeats but may differ in a detail not shown here. Equal values may be shown once. About 83,000 compounds went through this panel and 20% of them were active in at least one assay; those are over-represented in the sample as a whole.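 Assay: single dose, 48 h. Readout: percent growth (0 = no net growth; negative = cell death). Active: <10.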 Active and inactive are the calls of the source.

What was measured:
Assay in all cases: NCI-60 one-dose screen, 48 h (100 = growth as untreated, 0 = no growth, -100 = all killed)
T-47D breast = conditions: 10 µM unless noted
BT-549 breast = system: BT-549 breast
MDA-MB-435 melanoma = system: MDA-MB-435 melanoma
MCF7 breast = system: MCF7 breast
HCT-116 colon = conditions: 10 µM unless noted
HCC-2998 colon = system: HCC-2998 colon
KM12 colon = system: KM12 colon
SW-620 colon = system: SW-620 colon

Measured: growth

COc1cc(/C=N/NC(=O)CCN2c3ccccc3Sc3ccccc32)cc(OC)c1OC
inactive: T-47D breast 41.5% | BT-549 breast; 10 µM unless noted 88.6% | MDA-MB-435 melanoma; 10 µM unless noted 87.4% | MCF7 breast; 10 µM unless noted 97.3% | HCT-116 colon 80.1% | HCC-2998 colon; 10 µM unless noted 113% | KM12 colon; 10 µM unless noted 81.4%

O=C(Nc1cc(C(F)(F)F)cc(C(F)(F)F)c1)c1cc(Cl)ccc1O
active: T-47D breast -14% and -1.66% | BT-549 breast; 10 µM unless noted -31.5% | MDA-MB-435 melanoma; 10 µM unless noted -21.2% and -8.57% | MCF7 breast; 10 µM unless noted 3.02% and 1.11% | HCT-116 colon -20.2% and -28.9% | HCC-2998 colon; 10 µM unless noted -25.4% and 4.04% | KM12 colon; 10 µM unless noted -24.3% and -33%

CCN(CC)/C([O-])=c1\cccc\c1=C1\N=C(c2ccccc2)N=C1[n+]1ccc(-c2ccccc2)cc1
inactive: T-47D breast 90.5% | BT-549 breast; 10 µM unless noted 93.3% | MDA-MB-435 melanoma; 10 µM unless noted 96.8% | MCF7 breast; 10 µM unless noted 93% | HCT-116 colon 97% | HCC-2998 colon; 10 µM unless noted 93.3%

O=C(/C=C/C12c3ccccc3C(c3ccccc31)C1C(=O)NC(=O)C12)c1ccncc1 (centres undefined)
active: T-47D breast -4.38% | MDA-MB-435 melanoma; 10 µM unless noted 9.93% | MCF7 breast; 10 µM unless noted 3.34% | HCT-116 colon -16.5% | KM12 colon; 10 µM unless noted 7.72%
inactive: BT-549 breast; 10 µM unless noted 15.7% | HCC-2998 colon; 10 µM unless noted 88.2%

O=C1Nc2ccccc2/C1=C/c1cccn1CCCCCn1c2ccccc2c(=O)c2ccccc21
active: T-47D breast 1.55% | MCF7 breast; 10 µM unless noted 1.17%
inactive: BT-549 breast; 10 µM unless noted 65.5% | MDA-MB-435 melanoma; 10 µM unless noted 93.6% | HCT-116 colon 69.8% | HCC-2998 colon; 10 µM unless noted 42.5% | KM12 colon; 10 µM unless noted 12.1%

S=c1nc(CS)[nH]c2ccccc12
inactive: T-47D breast 109% | BT-549 breast; 10 µM unless noted 101% | MDA-MB-435 melanoma; 10 µM unless noted 101% | MCF7 breast; 10 µM unless noted 79.6% | HCT-116 colon 100% | HCC-2998 colon; 10 µM unless noted 110% | KM12 colon; 10 µM unless noted 100%

CCCCCC#CC1OC23CCCCC2C(C#N)(C(=N)O3)C1(C#N)C#N (centres undefined)
inactive: T-47D breast 113% | BT-549 breast; 10 µM unless noted 89.9% | MDA-MB-435 melanoma; 10 µM unless noted 92.6% | MCF7 breast; 10 µM unless noted 88.4% | HCT-116 colon 89.2% | HCC-2998 colon; 10 µM unless noted 102% | KM12 colon; 10 µM unless noted 99.3%

CN(C)C(=O)c1cc2cnc(Nc3ccc(-c4csc5c(=S)cc(N6CCOCC6)oc45)cc3)nc2n1C1CCCC1
active: T-47D breast -3.44% | BT-549 breast; 10 µM unless noted 9.89% | MCF7 breast; 10 µM unless noted -5.27% | HCT-116 colon 2.89% | HCC-2998 colon; 10 µM unless noted 8.51% | KM12 colon; 10 µM unless noted 6.53%
inactive: MDA-MB-435 melanoma; 10 µM unless noted 17.3%

CCn1cc(C(=O)NN=C2CCCC2)c(=O)c2ccc(C)nc21
inactive: T-47D breast 89% | BT-549 breast; 10 µM unless noted 83.5% | MDA-MB-435 melanoma; 10 µM unless noted 86.9% | MCF7 breast; 10 µM unless noted 83.4% | HCT-116 colon 89.1% | HCC-2998 colon; 10 µM unless noted 89.6% | KM12 colon; 10 µM unless noted 94.7%

COc1cc(NC2CCCCC2O)c2nc(-c3ccc(Cl)cc3)ccc2c1 (centres undefined)
inactive: T-47D breast 78.5% and 86.5% | BT-549 breast; 10 µM unless noted 108% and 97.5% | MDA-MB-435 melanoma; 10 µM unless noted 68.4% and 86.5% | MCF7 breast; 10 µM unless noted 51.8% and 59.4% | HCT-116 colon 69.6% and 77.2% | HCC-2998 colon; 10 µM unless noted 91.8% and 93% | KM12 colon; 10 µM unless noted 54.9% and 68.3%

CC(=O)/C=C/c1ccc(OCc2ccc(Cl)cc2)cc1
inactive: BT-549 breast; 10 µM 102% | BT-549 breast; 100 µM 38% | MDA-MB-435 melanoma; 10 µM 94.5% | MDA-MB-435 melanoma; 100 µM 23.1% | SW-620 colon; 10 µM 104% | SW-620 colon; 100 µM 70.4% | MCF7 breast; 10 µM 94.2% | MCF7 breast; 100 µM 46% | HCC-2998 colon; 10 µM 101% | HCC-2998 colon; 100 µM 60.4% | KM12 colon; 10 µM 93.9% | KM12 colon; 100 µM 35.3%

Cc1ccc(Cc2cnc(NC(=O)c3cc(C)oc3C)s2)cc1
inactive: T-47D breast 58.3% | BT-549 breast; 10 µM unless noted 74% | MCF7 breast; 10 µM unless noted 32% | HCT-116 colon 72.4% | HCC-2998 colon; 10 µM unless noted 89.3% | KM12 colon; 10 µM unless noted 38.4%
active: MDA-MB-435 melanoma; 10 µM unless noted 4.22%

COCCn1cc(-c2csc(-c3cn(C)c4ccc(F)cc34)n2)c2cccnc21
inactive: T-47D breast 25.2% | BT-549 breast; 10 µM unless noted 63.8% | MDA-MB-435 melanoma; 10 µM unless noted 40.8% | MCF7 breast; 10 µM unless noted 25.9% | HCT-116 colon 75.5% | HCC-2998 colon; 10 µM unless noted 49.6% | KM12 colon; 10 µM unless noted 40%

CCNC(=S)n1nc(SC)c(C(=O)OCC)c1N
inactive: T-47D breast 86.4% | BT-549 breast; 10 µM unless noted 95.3% | MDA-MB-435 melanoma; 10 µM unless noted 104% | MCF7 breast; 10 µM unless noted 92% | HCT-116 colon 96.1% | HCC-2998 colon; 10 µM unless noted 116% | KM12 colon; 10 µM unless noted 97.5%

Cc1nnc(NS(=O)(=O)c2ccc(N=Nc3ccc(N)nc3N)cc2)s1
inactive: T-47D breast 114% | BT-549 breast; 10 µM unless noted 90.4% and 108% | MDA-MB-435 melanoma; 10 µM unless noted 115% and 105% | MCF7 breast; 10 µM unless noted 105% and 106% | HCT-116 colon 99.7% and 103% | HCC-2998 colon; 10 µM unless noted 105% | KM12 colon; 10 µM unless noted 104% and 103%
